This is part of a sample that, as a whole, favours compounds with a hit. Of some 79,000 tested, about 15% had one in any assay. Rule as the data show it: active = growth inhibition above about 70%; inactive = the rest.
Tests used:
[1] = NCI Yeast Anticancer Drug Screen. Data for the rad50 strain (AID 155);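 also: 0% = growth of vehicle-only cultures of the same strain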; conditions: S. cerevisiae rad50 strain growth inhibition; at 50.0 µM; hits give high values
Summary of the method: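 A DNA repair-deficient yeast mutant serves as the test organism; compound-induced growth inhibition is calculated against vehicle-treated cells.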

[2] = NCI Yeast Anticancer Drug Screen. Data for the mec2-1 strain (AID 157); conditions: S. cerevisiae mec2-1 strain, at 50.0 µM, hits give high values
Summary of the method: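 Compounds were applied to mec2-1 yeast cells. Their growth was then compared with that of vehicle-treated cultures to give growth inhibition.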

[3] = NCI Yeast Anticancer Drug Screen. Data for the sgs1 mgt1 strain (AID 161);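 also: 0% = growth of cultures given vehicle only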; conditions: S. cerevisiae sgs1 mgt1 strain, at 50.0 µM, hits give high values
Summary of the method: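 This yeast growth screen uses a strain with defined DNA-repair lesions; compound-treated growth is compared with vehicle-treated growth.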

[4] = NCI Yeast Anticancer Drug Screen. Data for the cln2 rad14 strain (AID 165);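 also: 0% = growth equal to vehicle treated cultures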; conditions: S. cerevisiae cln2 rad14 strain, at 50.0 µM, hits give high values
Summary of the method: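 Strain: cln2 rad14 yeast, altered in cell cycle control and DNA damage repair. Read-out: growth inhibition vs vehicle.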

[5] = NCI Yeast Anticancer Drug Screen. Data for the bub3 strain (AID 167); conditions: S. cerevisiae bub3 mutant strain, at 50.0 µM, hits give high values
Summary of the method: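 Inhibition values come from growth of compound-treated mutant yeast normalised to vehicle-treated controls.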

[6] = NCI Yeast Anticancer Drug Screen. Data for the mlh1 rad18 strain (AID 175); conditions: S. cerevisiae mlh1 rad18 strain growth inhibition; at 50.0 µM; hits give high values
Summary of the method: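 A repair-deficient yeast strain is exposed to test compound, and growth is scored relative to vehicle-treated controls.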

Measured: growth inhibition

CC(C)=Cc1cc(-c2cc(C=C(C)C)[nH]n2)n[nH]1
inactive: [1] -35.4% | [2] -2% | [3] -20.4% | [4] -24.6% | [5] -9.2% | [6] -11.9%

Cc1c(C)c(O)c(C)c(C)c1O
inactive: [1] -8.8% | [2] -17.1% | [3] -4.85% | [4] -13.2% | [5] 6.85% | [6] 11.4%

CCOC(=O)/C(C#N)=C/c1ccc(Br)cc1
inactive: [1] 15.7% | [2] 0.8% | [3] 0.3% | [4] -4.25% | [5] 7.5% | [6] 21.3%

Cc1c(C#N)c2n(c1C)CC(=O)N2
inactive: [1] 7.85% | [2] 0.45% | [3] 2.8% | [4] -0.85% | [5] -20.4% | [6] -33.9%

CCCCOC(C)OCCCC
inactive: [1] 9.3% | [2] -6.35% | [3] -3.4% | [4] 5.2% | [5] 5.65% | [6] -17%

O=C1OC2CC3CC2C1C3C(=O)N1CCCCC1 (stereo unspecified)
inactive: [1] 11.5% | [2] -1.6% | [3] -8.15% | [4] -33% | [5] -9.65% | [6] -5.4%

CCOC(=O)NC1OC(C(N)=O)C(O)C(O)C1O (stereo unspecified)
inactive: [1] 2.25% | [2] -5.7% | [3] 3.4% | [4] -33.3% | [5] 4.5% | [6] 1.4%

CCCCCCCCCCCCCCCCc1c(C)nc(N(C)C)oc1=O
inactive: [1] 18.8% | [2] 23% | [3] -4.4% | [4] 8.2% | [5] 21.1% | [6] 2.25%

CC1SC2(C(=O)N(CN3CCCCC3)c3ccccc32)N(c2ccccc2)C1=O (stereo unspecified)
inactive: [1] 15.4% | [2] -0.45% | [3] -30.9% | [4] -0.8% | [5] 3.9% | [6] -0.1%

O=C(/C=N\O)Nc1ccccc1O
inactive: [1] 2.6% | [2] 4.3% | [3] -24.4% | [4] -11.6% | [5] -5.15% | [6] -1.9%

CCCCC(C=O)(CC)CCC#N (stereo unspecified)
inactive: [1] 45.1% | [2] -2.55% | [3] 46.3% | [4] -17.9% | [5] -16.1% | [6] 42.2%

Brc1ccc(-c2oc3c4ccccc4c4ccccc4c3c2-c2ccc(Br)cc2)cc1
inactive: [1] 32.5% | [2] 5.35% | [3] 17.8% | [4] -0.95% | [5] 2.9% | [6] 15.2%

CCOC(=O)c1cc2c(ccc3cc(C(=O)OCC)[nH]c32)[nH]1
inactive: [1] 21.9% | [2] 26.1% | [3] 26.8% | [4] 4.2% | [5] 24.4% | [6] -11.3%

CC(CO)CCNc1ncnc2c1ncn2CCC#N (stereo unspecified)
inactive: [1] -9.3% | [2] 10.1% | [3] -46.5% | [4] -19.9% | [5] 6.95% | [6] -13.4%

C/C(=N/NC(N)=O)c1ccccc1Cl
inactive: [1] -3.75% | [2] 3.5% | [3] -14.9% | [4] -20.4% | [5] -6.7% | [6] 12.8%

COC(=O)C(=[N+]=[N-])C(=O)c1ccccc1[N+](=O)[O-]
inactive: [1] 30.5% | [2] 27.4% | [3] 15.8% | [4] 18.5% | [5] 6.9% | [6] 14.5%

CCOc1ccc(NC(=S)N/C=C(/C#N)C(N)=O)cc1
inactive: [1] -13.6% | [2] -26.4% | [3] -15.3% | [4] -14.2% | [5] -16.9% | [6] -3.5%

CN(C)CCC(N)(P(=O)([O-])[O-])P(=O)([O-])[O-].N.N.[Pt+2]
inactive: [1] -24.5% | [2] 2.2% | [3] 3.15% | [4] 12.9% | [5] 12.3% | [6] 3.95%

O=C(Nc1ccccc1)c1cccnc1
inactive: [1] -4% | [2] -18.4% | [3] -0.2% | [4] -13.9% | [5] -2.75% | [6] -2.65%

CCN1CC(C(=O)NC(C)C(=O)O)Cc2ccccc21 (stereo unspecified)
inactive: [1] 7.2% | [2] -1.25% | [3] 9.15% | [4] -31% | [5] 1.45% | [6] -8%

NCCCCC(N)C(=O)O.[Cu+2] (stereo unspecified)
inactive: [1] -13.6% | [2] 3.95% | [3] -4.9% | [4] -6% | [5] -11.8% | [6] -22.8%

From PubChem BioAssay (NCI)
